The panel holds about 83,000 compounds, 20% with a hit somewhere; the sample as a whole holds those more often.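 Step 1: grow cells in 96-well plates. Step 2: add test compound at a single concentration. Step 3: incubate 48 h. Step 4: record percent growth.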 Unmarked numbers belong to inactive results. Activity calls are given as the source filed them. Rule for the calls: active = growth percent below 10; inactive = the rest.
tested on: HL-60(TB) leukemia; assay: NCI-60 one-dose screen, 48 h (100 = growth as untreated, 0 = no growth, -100 = all killed); settings: 10 µM unless noted

Structure (SMILES) | growth
CNC(=O)c1cc(Oc2ccc3nc(NC(=O)Nc4cc(C(F)(F)F)cc(C(F)(F)F)c4)sc3c2)ccn1 | -39.8% (active)
C=C1C(=O)O[C@H]2[C@H]1CC/C(COC(=O)c1cc3ccccc3s1)=C\CC[C@@]1(C)O[C@@H]21 | -33.8% (active)
CC(SC(C)C(=O)N/N=C/c1cccc(Cl)c1)C(=O)N/N=C\c1cccc(Cl)c1 (stereo not drawn) | 82.8%

From PubChem BioAssay (NCI)
